About 2,000 (36%) of roughly 5,500 compounds were called active. Roughly 18% stayed inconclusive and do not appear here. No stated cut-off is given here; in the data, active means normalized growth mostly below about 0.91 (no sharp cut-off); inconclusive means no clear call, values can overlap the other calls; inactive means mostly above about 0.92. The list shows a part of the results.
Assay: chemical genetic growth profiling, strain panel (AID 1159580);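 further: tested at 20 µM; growth read once vehicle control cultures reached saturation at 30 °C; 1 = growth at the plate median or of vehicle wells; lower values mean less growth of the strain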
Details: S. cerevisiae deletion strains, growth OD

Measured: normalized growth

CC(C)CCCC(C)[C@H]1CCC2C3CC[C@@H]4C[C@H](O)CC[C@]4(C)C3CC[C@@]21C (stereo partly drawn)
inactive: locus YAL013W, strain DEP1, active compounds read low 1.04 | locus YBR021W, strain FUR4, active compounds read low 0.992 | locus YBR229C, strain ROT2, active compounds read low 1 | locus YCL029C, strain bik1, active compounds read low 1.02 | locus YDL035C, strain GPR1, active compounds read low 1.02 | locus YDL074C, strain BRE1, active compounds read low 1.01 | locus YDL101C, strain DUN1, active compounds read low 1.01 | locus YDL185W, strain tfp1, active compounds read low 1.02 | locus YDL192W, strain arf1, active compounds read low 1 | locus YDR101C, strain arx1, active compounds read low 0.991 | locus YDR162C, strain NBP2, active compounds read low 1.03 | locus YDR318W, strain mcm21, active compounds read low 1.01 | locus YDR388W, active compounds read low 1 | locus YDR502C, strain sam2, active compounds read low 0.999 | locus YEL061C, strain CIN8, active compounds read low 1 | locus YER110C, active compounds read low 1.01 | locus YER155C, strain BEM2, active compounds read low 1 | locus YER167W, strain BCK2, active compounds read low 1.02 | locus YGL078C, strain dbp3, active compounds read low 1 | locus YGL086W, strain mad1, active compounds read low 1 | locus YGL248W, strain PDE1, active compounds read low 1.01 | locus YGR135W, strain pre9, active compounds read low 1.01 | locus YGR252W, strain gcn5, active compounds read low 0.985 | locus YHR030C, strain SLT2, active compounds read low 1.01 | locus YHR079C, strain IRE1 (second series), active compounds read low 0.997 | locus YHR094C, strain hxt1, active compounds read low 1.01 | locus YHR129C, strain ARP1, active compounds read low 1 | locus YHR200W, strain rpn10, active compounds read low 1 | locus YIL066C, strain RNR3, active compounds read low 1.03 | locus YIL073C, strain SPO22, active compounds read low 1.03 | locus YIL125W, strain kgd1, active compounds read low 0.999 | locus YIR030C, strain dcg1, active compounds read low 1 | locus YJL095W, strain BCK1, active compounds read low 1.01 | locus YJL134W, strain LCB3, active compounds read low 1.01 | locus YJL168C, strain set2, active compounds read low 0.994 | locus YJL187C, strain SWE1 (second series), active compounds read low 1.01 | locus YJR043C, strain POL32, active compounds read low 1.01 | locus YJR075W, strain HOC1, active compounds read low 1 | locus YKL009W, strain mrt4, active compounds read low 1.02 | locus YKL068W, active compounds read low 1 | locus YKL085W, strain MDH1 (second series), active compounds read low 1.01 | locus YKL085W, strain MDH1, active compounds read low 1.01 | locus YKL190W, strain CNB1, active compounds read low 1.01 | locus YKR001C, strain vps1, active compounds read low 0.998 | locus YLR039C, strain RIC1, active compounds read low 1.06 | locus YLR058C, strain SHM2, active compounds read low 1 | locus YLR102C, strain apc9, active compounds read low 1 | locus YLR262C, strain YPT6, active compounds read low 1.06 | locus YLR268W, strain sec22, active compounds read low 0.999 | locus YLR330W, strain CHS5, active compounds read low 1.01 | locus YLR342W, strain FKS1 (second series), active compounds read low 1.01 | locus YLR371W, strain rom2, active compounds read low 1.02 | locus YLR418C, strain cdc73, active compounds read low 0.978 | locus YML016C, strain PPZ1, active compounds read low 1.01 | locus YML032C, strain rad52, active compounds read low 1 | locus YML124C, strain tub3, active compounds read low 1 | locus YMR078C, strain ctf18, active compounds read low 1 | locus YMR223W, strain ubp8, active compounds read low 1.01 | locus YMR307W, strain GAS1, active compounds read low 1.07 | locus YNL067W, strain RPL9B, active compounds read low 1.01 | locus YNL153C, strain GIM3, active compounds read low 1.01 | locus YNL233W, strain BNI4, active compounds read low 1.01 | locus YNL250W, strain rad50, active compounds read low 1 | locus YNL271C, strain bni1, active compounds read low 1.01 | locus YNL298W, strain CLA4, active compounds read low 1 | locus YNL307C, strain MCK1, active compounds read low 1.01 | locus YNL322C, strain KRE1, active compounds read low 1.01 | locus YNR052C, strain pop2, active compounds read low 0.999 | locus YOL006C, strain TOP1, active compounds read low 1.04 | locus YOL012C, strain htz1 0.869 | locus YOL147C, strain pex11, active compounds read low 0.991 | locus YOR061W, strain CKA2, active compounds read low 1.01 | locus YOR069W, strain VPS5, active compounds read low 1.01 | locus YOR136W, strain idh2, active compounds read low 0.994 | locus YOR144C, strain elg1, active compounds read low 0.987 | locus YOR184W, strain ser1, active compounds read low 0.989 | locus YOR316C, strain cot1, active compounds read low 1 | locus YPL055C, strain LGE1, active compounds read low 1.01 | locus YPR119W, strain clb2, active compounds read low 1 | locus YPR141C, strain kar3, active compounds read low 1.02 | locus YPR163C, strain tif3, active compounds read low 1.01 | locus YPR167C, strain met16, active compounds read low 1 | strain wtn01, active compounds read low 1

Reference: PubChem BioAssay AID1159580 (chemical genetic matrix, 2015)
